# Source: PubChem
# Rows were chosen to be rich in hits. Some 1.1% of all compounds tested hit in one or more screens of this group.
# Apoferritin bind: binds horse apoferritin like a general anesthetic; P02791; apoferritin/1-aminoanthracene competitive binding, fluorescence; Potency, µM (series often up to 77.5 µM), usual class: inhibitors; 0.074% of 350,000 active; note: nearly all actives have a fitted effect of over 20% in size
#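 Horse-spleen apoferritin (10 uM) was mixed with 50% saturated 1-aminoanthracene in PBS, exposed to compounds for 10 min at room temperature, and read for fluorescence (ex 380 nm, em 535 nm). Competitive displacement was fitted with a four-parameter Hill equation.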
# Chronic BCR inh: blocks chronic active B-cell receptor signaling | Potency, µM (series often up to 46.1 µM), most hits filed as inhibitors | ABC-DLBCL IkBa-CBG/CBR reporter, luminescence ratio, 4 h | AID 493014 | 0.05% of 340,000 active; active = well fitted inhibition curve with a large enough effect in the signal ratio, with a control signal flat, not every such curve was filed as active; inconclusive = small, poorly fitted or top-dose-only effect, or effect the other way, or a change in a side signal; the % refers to the signal ratio
#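 TMD8 human ABC-DLBCL cells with doxycycline-inducible IκBα–green luciferase fusion and unfused red luciferase, in 0.5% FBS medium; compounds up to 46 uM, 4 h at 37C. Green/red luminescence ratio, filter-overlap corrected, fitted to concentration-response curves.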
# GRP78 ERSR act: ER stress response induction in glioma; Potency, µM, actives largely listed as activators; 0.02% of 420,000 active; U87-MG GRP78 promoter luciferase reporter, 16 h; note: series mostly up to about 76 µM; nearly all actives have a fitted effect of over 35% in size
#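 Stably transfected U87-MG human glioma cells carrying a GRP78-based luminescent sensor were seeded at 1000 cells/well, pin-dosed with compounds and incubated 16 h. Luciferase reagent was then added, and end-point luminescence was read after 10 min at room temperature.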
# ALOX12 inh: blocks human arachidonate 12S-lipoxygenase. purified 12hLO, xylenol orange hydroperoxide absorbance. 1.1% of 580,000 active. P18054. Potency, µM (top dose mostly 108 µM), hits mostly inhibitors
# Target sequence (P18054 whole entry, looked up): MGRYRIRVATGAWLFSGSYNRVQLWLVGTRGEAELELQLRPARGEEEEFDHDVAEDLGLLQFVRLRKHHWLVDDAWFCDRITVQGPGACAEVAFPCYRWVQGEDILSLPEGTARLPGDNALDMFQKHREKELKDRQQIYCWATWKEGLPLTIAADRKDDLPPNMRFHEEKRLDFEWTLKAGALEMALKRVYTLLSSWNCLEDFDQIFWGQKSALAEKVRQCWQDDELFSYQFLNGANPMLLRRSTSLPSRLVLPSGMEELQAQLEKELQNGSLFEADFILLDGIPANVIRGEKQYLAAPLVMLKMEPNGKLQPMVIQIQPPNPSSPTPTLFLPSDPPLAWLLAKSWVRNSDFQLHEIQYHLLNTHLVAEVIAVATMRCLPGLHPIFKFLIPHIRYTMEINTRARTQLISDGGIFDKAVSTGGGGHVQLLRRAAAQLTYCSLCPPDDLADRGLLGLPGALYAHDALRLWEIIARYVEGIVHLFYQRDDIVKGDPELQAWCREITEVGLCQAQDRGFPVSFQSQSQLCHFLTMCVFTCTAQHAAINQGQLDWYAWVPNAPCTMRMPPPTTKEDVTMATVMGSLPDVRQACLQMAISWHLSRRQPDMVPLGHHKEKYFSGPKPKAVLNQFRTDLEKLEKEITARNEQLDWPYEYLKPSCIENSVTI
#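 Purified human 12hLO at 150 nM in 25 mM Hepes, 0.01% Triton X-100, pH 7.0, preincubated 15 min at room temperature with compound. Reaction started with 40 uM arachidonic acid, 30 min at room temperature. Hydroperoxide measured by Fe-xylenol orange, 573/405 nm absorbance ratio.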
# Hits are given with their value; – = inactive; ? = inconclusive; · = no result shown; ! = a repeat was not active. Unless noted, calls come from the whole dose curve; as a rule, active = well fitted curve in the direction sought with a large enough effect; inconclusive = small, poorly fitted or top-dose-only effect, or another doubt; inactive = no such curve, though single readings can be large; an effect the other way counts as inactive or inconclusive.
SMILES,Apoferritin bind,Chronic BCR inh,GRP78 ERSR act,ALOX12 inh
O=S(=O)(NC(c1cccs1)C(Cl)(Cl)Cl)c1ccccc1 (configuration not stated),·,·,·,–
CCC1Oc2ccc(NS(=O)(=O)c3ccccc3)cc2CN(Cc2ccc(F)cc2)C1=O (configuration not stated),·,·,·,14µM
CCc1ccc2nc3n[nH]c(N)c3cc2c1,–,12.6µM,–,–
O=c1n(-c2ccc(F)cc2F)nc2n1CCN(Cc1cccc3ccccc13)C2,·,·,·,28µM
Oc1[nH]c2ccc(Br)cc2c1N=NC(=S)N1CCOCC1,–,?,–,39.8µM
CC(C)Cc1cc(CNC(=O)Nc2nnc(C(C)(C)C)s2)on1,·,·,·,–
Cc1cccc(NC(=O)c2ccccc2NC(=O)c2nc(-c3ccccc3)oc2C)c1,·,·,·,35.5µM
CCOC(=O)C1=CN(Cc2cccc(-c3ccc(F)cc3)c2)S(=O)(=O)N(C)C1C (configuration not stated),·,–,–,–
N#Cc1cc2c([nH]c1=S)CCCCCC2,–,?,–,16µM
Cc1nccc(-c2cccc(C(=O)O)c2)n1,·,·,·,–
CC(=O)NC1(C)CCCN(Cc2cccc(-c3cccc(F)c3)c2)C1 (configuration not stated),·,·,·,–
CCC(C)NC(=O)C(NC(=O)c1ccc(OC)cc1)C1CCN(C(=O)c2cccc(OC)c2)CC1 (configuration not stated),·,·,·,–
Cc1ccc(S(=O)(=O)Nc2ccc(C(=O)N3CCCC3)cc2)cc1,–,–,–,–
O=C(Cn1c(NCc2ccccc2)nc2ccccc21)N1CCCCC1,·,·,·,–
Cc1c(CCOC(=O)c2ccc(Cl)cc2Cl)sc[n+]1CC(=O)c1ccc(Br)cc1,·,–,–,?
CCC(C)Sc1ccc(-c2nc3cc(C)ccn3c2NC2CCCCC2)cc1 (configuration not stated),·,–,–,35µM!
Cc1occc1-c1nc(-c2ccc(Br)cc2)no1,·,·,·,–
COc1ccc(C)cc1NCc1ccc([N+](=O)[O-])cc1,?,–,–,–
Cc1nn(CCc2nc(-c3ccccc3)cs2)c2[nH]c(=O)cc(C(F)(F)F)c12,·,·,·,7.08µM
Cc1cccc2sc(N(CCCN(C)C)C(=O)COc3ccc(Cl)cc3)nc12,–,–,–,?
CC1CN(Cc2ccc(C#N)cc2Cl)CC(C)O1 (configuration not stated),–,–,–,?
COc1cc(/C=C2\SC(c3ccc(C)cc3)=NC2=O)ccc1O,–,–,–,6.3µM
COc1cc(NC(=O)c2cccc(N3C(=O)C(C)(C)CS3(=O)=O)c2)cc(OC)c1OC,·,·,·,–
CCNC(=O)NC(=O)CN(C)Cc1cc(C)c(OC)c(C)c1,·,·,·,–
Cc1cc(=O)n2[nH]c(CN(C(=O)c3ccccc3C)c3ccc(Cl)cc3)nc2n1,·,·,·,–
SMILES,Apoferritin bind,Chronic BCR inh,GRP78 ERSR act,ALOX12 inh
CCCc1c(C)nc2ccc(Cl)cc2c1-c1ccccc1,·,·,·,1.78µM
CCOc1ccccc1NC(=O)Cc1c[nH]c2ccccc12,·,·,·,–
Cc1ccc2c3cc(-c4ccccc4)cn3ccn12,·,·,·,0.794µM
O=C(CSc1nc2nc[nH]c2c(=O)[nH]1)NCc1ccccc1,·,·,·,0.56µM
CC(c1nc2ccccc2[nH]1)n1c(=O)c(-c2ccco2)nc2ccccc21 (configuration not stated),·,·,·,13µM
Cc1ccc(S(=O)(=O)NC(C(=O)Oc2ccc3c(C(F)(F)F)cc(=O)oc3c2)c2ccccc2)cc1 (configuration not stated),–,–,–,50µM
O=C(N[C@@H]1CN(Cc2ccc(F)cc2F)C[C@H]1CO)c1ccccc1,·,·,·,28.2µM
Cc1nc(C(F)(F)F)ccc1C(=O)N1CCC1(C)C(=O)NS(=O)(=O)c1cccc(F)c1 (configuration not stated),·,·,–,44.7µM
C/C(=N\NC(=S)NC(C)C)c1ccc(Cl)s1,–,–,–,45µM
S=c1nc(-c2ccco2)[nH][nH]1,–,?,–,6.3µM
C=CCNC(=S)N/N=C1/CCC=C1CCCCC,·,·,·,35µM
